# Source: PubChem (National Center for Advancing Translational Sciences (NCATS))
# Eya2 phos inh: Eya2 (human) phosphatase inhibition | O00167 | recombinant Eya2, OMFP fluorescence dephosphorylation (OMFP is methylfluorescein phosphate) | Potency, µM (highest dose often 76.9 µM), for the others: at the highest dose activity, negative = inhibition, actives largely listed as inhibitors | hit rate 0.006% among 330,000 | AID 488837; note: potency is the fitted concentration of half-maximal effect; % is set by controls: 0 for no effect and ±100 for the full control effect
#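 Eya2 (0.2 uM) preincubated 10 min at ambient with compound, then OMFP substrate added at 50 uM; 10 min reaction in 50 mM HEPES pH 7.5, 50 mM NaCl, 5 uM MgCl2, 0.05% BSA, 1 mM DTT. Fluorescence read at Ex 485/Em 525 nm.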
# D1 PAM: human D1 dopamine receptor positive modulation | P21728 | HEK293 TREx D1 cells, calcium flux, dopamine EC20 potentiation | potentiation, % at 10 µM | hit rate 0.036% among 360,000; in the data active = potentiation above about 30%; note: 0% is about no effect
# Target sequence (P21728 whole entry, looked up): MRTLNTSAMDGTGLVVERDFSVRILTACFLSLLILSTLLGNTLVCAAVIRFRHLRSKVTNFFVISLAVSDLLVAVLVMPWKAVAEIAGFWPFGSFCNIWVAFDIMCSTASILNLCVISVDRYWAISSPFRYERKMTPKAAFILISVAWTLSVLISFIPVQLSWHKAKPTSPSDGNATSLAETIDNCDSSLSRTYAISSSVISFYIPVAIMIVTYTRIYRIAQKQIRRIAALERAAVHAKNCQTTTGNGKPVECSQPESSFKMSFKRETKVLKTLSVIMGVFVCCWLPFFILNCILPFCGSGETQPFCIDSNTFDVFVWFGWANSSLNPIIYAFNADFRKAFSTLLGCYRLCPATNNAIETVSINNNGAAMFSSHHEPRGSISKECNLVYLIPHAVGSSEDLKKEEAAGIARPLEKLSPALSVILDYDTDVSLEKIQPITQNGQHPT
# D1 agonist: agonists of human D1 dopamine receptor. P21728. hit rate 1% among 360,000. HEK293 T-REx D1 cells, calcium flux, agonist mode. AID 504660. activation, % at 2 µM; in the data active = activation above about 30%; note: 0% is about no effect
#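 Inducible HEK293 T-REx D1 cells, force-coupled to calcium signalling, were plated at 4000 cells/well with tetracycline and held overnight at 30 C. After no-wash calcium dye loading, compound-evoked calcium rise over 180 s flagged agonists.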
# GALK inh: galactokinase (human) inhibition. P51570. Purified GALK, Kinase-Glo residual ATP luminescence. Potency, µM (top dose mostly 57.5 µM), without a hit: at the top dose activity change, negative = inhibition, most hits filed as inhibitors. hit rate 0.007% among 270,000. AID 1868; note: potency is the fitted concentration of half-maximal effect; % is set by controls: 0 for no effect and ±100 for the full control effect
#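 Galactose (100 uM) and ATP (35 uM) were turned over by 5 nM GALK for 1 h at RT. Kinase-Glo Plus then converted the remaining ATP into a luminescent signal.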
# D1 antagonist: human D1 dopamine receptor antagonism. P21728. HEK293 TREx D1 cells, calcium flux, dopamine EC80; active compounds read low. activity change, negative = inhibition, % at 10 µM. hit rate 3.2% among 360,000; in the data active = activity change below about -30%; note: % is set by controls: 0 for no effect and ±100 for the full control effect
#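 Allosteric or orthosteric antagonism assessed as attenuation of the calcium response to EC80 dopamine, added 180 s after compound, in induced HEK293 Trex D1 cells loaded with no-wash calcium dye.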
# USP2a inh: USP2a (human) protease inhibition. O75604. USP2 core, Ub-CHOP2 coupled fluorogenic reporter, 485/531. Potency, µM (highest dose often 38.3 µM), inactives show at the highest dose activity change, negative = inhibition, most hits filed as inhibitors. hit rate 0.01% among 330,000;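 note: potency is the fitted concentration of half-maximal effect; plate controls were DMSO wells for no effect and full inhibition by NEM control for full effect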
#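 Deubiquitinase activity read as fluorescence (485/531 nm) after Ub-CHOP2 cleavage activates the enterokinase reporter on its substrate; USP2 core 10nM, Ub-CHOP2 and substrate 25nM each, 30min compound preincubation then 60min RT; data normalized to NEM, curves fitted.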
# An asterisk follows results filed as active; u = inconclusive; x = not tested or not shown; ! = not active in a repeat; [ ] = another dose, or the depositor's remark. In the library only some 3.9% were active in any assay of this set; here they are far more common. Unless noted, calls come from the whole dose curve; as a rule, active = well fitted inhibition curve with a large enough effect; inconclusive = small, poorly fitted or top-dose-only effect, or effect the other way; inactive = flat fitted curve, though single readings scatter.
SMILES,Eya2 phos inh,D1 PAM,D1 agonist,GALK inh,D1 antagonist,USP2a inh
Cn1cc(CNCc2cn(C)nc2-c2ccc(C3CCCCC3)cc2)cn1,4%,-10,23,-1%,-38*,1%
COc1ccc(/C=C/C(=O)OCC(=O)Nc2ccc3[nH]c(=O)[nH]c3c2)cc1OC,-1%,-11,2,x,-32*,0%
CC(=O)Nc1nonc1-c1nnc(SCC(=O)Nc2c(C)cccc2C)n1-c1ccccc1,x,0,-3,x,9,x
CSc1ccccc1N1CCN(C(=O)Nc2ccc3c(c2)NC(=O)CO3)CC1,-5%,-12,15,-1%,-49*,-2%
CCOC(=O)c1cc2c(=O)n3ccccc3nc2n(C(C)C)c1=NC(=O)C(C)(C)Oc1ccc(Cl)cc1,x,-1,-1,x,-40*,x
Nc1nc(-c2ccc(Br)cc2)cs1,19%,-6,0,-2%,-19,0%
Cc1oc2ccc(O)c(CN3CCN(C)CC3)c2c1C(=O)Nc1cccc(Cl)c1C,x,-2,6,x,-9,x
CCOC(=O)c1ccc(NC(=O)c2c(O)c3ccccc3n(C)c2=O)cc1,13%,-4,-1,3%,-73*,2%
CCCOc1ccccc1C(=O)N1CCC(c2nc3ccccc3s2)CC1,x,0,1,x,-9,x
O=C(Nc1ccc(Br)cc1)c1cc([N+](=O)[O-])cc([N+](=O)[O-])c1,-4%,-3,19,-2%,-37*,2%
CCCc1nc2ccccc2c(C(=O)OCC(=O)Nc2ccc(S(=O)(=O)N3CCOCC3)cc2)c1CC,-45%,-2,5,-1%,x,-7%
CCOC(=O)CN1C(=O)NC(C)(c2ccc(OC(F)F)cc2)C1=O (configuration not stated),-4%,6,15,6%,-2,-1%
CCC(=O)N1c2ccccc2CC1C(=O)NCCc1ccc(SC)cc1 (configuration not stated),x,1,0,x,4,x
O=S(=O)(NCCc1csc(-c2ccc(F)cc2)n1)c1ccc(Cl)cc1,x,1,4,x,-3,x
CC(COc1ccccc1)N1CCC(CO)(CCc2ccccc2)CC1 (configuration not stated),3%,-6,35*,-2%,9,0%
O=C(NCc1ccccc1CN1CCCC1)c1cccc(N2CCCC2=O)c1,-20%,x,4,x,-37*,2%
Cn1c(SCC(=O)c2cc(Cl)c(Cl)s2)nnc1-c1ccco1,-14%,-1,-1,7%,-68*,-1%
O=C(Nc1cc(-c2nc3ccccc3s2)ccc1Cl)c1cc2ccccc2o1,x,0,2,x,15,x
O=C(c1ccc2c(c1)OCO2)N(c1ccccc1)C1C=CS(=O)(=O)C1 (configuration not stated),8%,2,3,-3%,-40*,2%
CCN(Cc1ccccc1)C(=O)c1[nH]c2ccc(OC)cc2c1C,-14%,-1,4,-1%,-2,2%
CC(C)(C)OC(=O)NCc1ccc(CNC(=O)c2nc[nH]c2C(=O)NCc2ccccc2)cc1,1%,-2,1,x,-53*,-5%
COc1cc2nc(CN3CCN(S(=O)(=O)c4c(F)cccc4F)CC3)[nH]c(=O)c2cc1OC,-7%,x,5,x,-32*,2%
Cc1ccc(Nc2nc(N3CCOCC3)c3ccccc3n2)cc1,1%[15.4 µM],-13,1,1%,-60*,3%
Cc1nn(-c2ccccc2)c(C)c1/C=N/N1CCN(Cc2ccccc2)CC1,-6%,x,x,x,x,x
Cc1nc2c(c(=O)c3ccccc3n2C)c(=O)n1C1CCCCCC1,-9%,0,154*,-1%,9,7%
SMILES,Eya2 phos inh,D1 PAM,D1 agonist,GALK inh,D1 antagonist,USP2a inh
CC(=O)N1C=Cc2c(c(C)c3c([nH]c4ccccc43)c2C)C1,11%,-6,58*,x,10,-5%
O=C(C1CCC1)N1CCN(c2ccc(C(F)(F)F)cc2[N+](=O)[O-])CC1,-1%,-8,10,8%,-40*,1%
COc1ccc(C2=NCCn3nc4ccccc4c32)cc1,8%,-3,0,x,-45*,1%
CCOC(=O)c1ccc(Nc2nnc(C(C)(C)C)c(=O)[nH]2)cc1,10%,-9,18,3%,-56*,-3%
COc1ccc(C(=O)Cn2nc(CNc3ccc(Br)cc3)[n+]3c2CCCCC3)cc1,1%,0,5,14%,-4,3%
c1ccc(Cn2nnc3c(NCCN4CCOCC4)ncnc32)cc1,-13%,-17,3,-3%,-31*,-1%
O=C(Cn1cnc2onc(-c3ccc(F)cc3)c2c1=O)Nc1ccc(F)c(Cl)c1,x,6,5,x,-10,x
CC(=O)Nc1cnc(NC(=O)c2cccc(F)c2)cc1C,0%,-3,3,-3%,-36*,0%
COc1ccc(-c2nonc2NC(=O)c2oc3ccccc3c2C)cc1OC,-3%,-1,2,14%,-22,-1%
CN1CCc2c(sc3c2C(=O)NC(c2ccc(OC(=O)c4ccc(C(C)(C)C)cc4)cc2)N3)C1 (configuration not stated),x,13,263*,x,-11,x
COc1ccc(C(C[N+](=O)[O-])c2c(C)cc3ccccn23)cc1 (configuration not stated),-1%,-6,1,10%,6,0%
CCOC(=O)C1CCCN(c2nc3ccccc3nc2C(C#N)C(=O)NCc2ccccc2)C1 (configuration not stated),1%,-9,33*,1%,-3,1%
Cc1ccc(NC(=O)C2CCC(CNS(=O)(=O)c3cccc4nsnc34)CC2)c(Cl)c1 (configuration not stated),x,-5,3,x,0,x
CCNc1ccc(S(=O)(=O)C(F)(F)F)cc1NC(=O)C12CCC(CC1)C2,7%,0,7,0%,-6,0%
COc1ccccc1CNC(=O)C(CCSC)NS(=O)(=O)c1ccc2c(c1)oc(=O)n2C (configuration not stated),-30%,9,0,-1%,4,-3%
COC(=O)c1c(NC(=O)c2cc(=O)c3cc(C)cc(C)c3o2)sc2c1CCC2,x,1,1,x,0,x
CCOc1ccc(-c2c(C(=O)N/N=C(\C)c3cccs3)nnn2-c2nonc2N)cc1,0%,-3,44*,-4%,33,5%
O=C(Nc1cnn(Cc2ccc(Cl)cc2Cl)c1)c1noc2c1CCc1ccccc1-2,x,-2,2,x,6,x
O=C(NCc1cccs1)C1CCCN(c2nc3ccccc3o2)C1 (configuration not stated),-17%,-4,1,1%,-46*,0%
